Results published in PubChem BioAssay AID1053128 (The Scripps Research Institute Molecular Screening Center, 2014).
A number with no mark means an inactive call. How the calls were made is not given here.

Assay: fibrin DD(E) binders, counter-screen IC50, biochemical, fluorescence polarization, dose response, counter-screen for fibrin DD(E)-Tn6 binding project, late-stage follow-up (AID 1053128)
Details: Fluorescence polarization counterscreen, Tn6 peptide/DD(E) assay
`Cc1cc(C)c(S(=O)(=O)NCCn2c(C)cc3ccccc32)c(C)c1` gave an IC50 of over 83.3 µM.
Molecule `CN1C(=O)NC(c2ccccc2[N+](=O)[O-])C2=C1CCCC2=O` (stereo not given) has an IC50 of over 83.3 µM.
For `N#CC1=C(N)Oc2ccc3ccc(O)cc3c2C1c1ccsc1` (stereo not given), the IC50 was over 83.3 µM.
`Cc1cc2cc(CNS(=O)(=O)c3ccc4ccccc4c3)ccc2n1C` gave an IC50 of over 83.3 µM.
For `Cc1cc2c(cc1S(=O)(=O)N1CCN(c3cccc(C)c3C)CC1)OCCN2C`, the IC50 was over 83.3 µM.
`O=C(O)CCCNc1cc(N2CCN(C(=O)c3ccco3)CC2)c2noc3c2c1C(=O)c1ccccc1-3` gave an IC50 of over 83.3 µM.
With `NS(=O)(=O)c1ccc(NS(=O)(=O)c2ccc(NC(=O)c3ccc(-c4ccccc4)cc3)cc2)cc1` the IC50 was over 83.3 µM.
In the case of `Cc1cc2cc(CNC(=O)c3ccc(S(=O)(=O)N4CCOCC4)cc3)ccc2n1C`, the IC50 is reported as over 83.3 µM.
In the case of `COc1ccc2ccccc2c1C(O)c1nccn1C` (stereo not given), the IC50 is reported as over 83.3 µM.
`CCn1c(CSc2n[nH]c(N)n2)nc2cc(C(=O)O)ccc21` showed an IC50 of over 83.3 µM.
